Here are results for 29 molecules from ChEMBL document CHEMBL1157539, “Thousands of chemical starting points for antimalarial lead identification” (Nature, 2010).

Common to all, as to type: functional
The test system of assay [1] is Plasmodium falciparum. As to the kind of experiment: GSK_TCMDC: Inhibition of Plasmodium falciparum 3D7 in whole red blood cells, using parasite LDH activity as an index of growth. Test compounds present at 2uM.
Assay [2] concerns Plasmodium falciparum. Briefly: GSK_TCMDC: Inhibition of Plasmodium falciparum Dd2 in whole red blood cells, using parasite LDH activity as an index of growth. Test compounds present at 2uM.
In another assay the test system is HepG2. Briefly: GSK_TCMDC: Percent inhibition of human HepG2 cell line. Test compounds present at 10uM.

By Inhibition is commonly meant the relative decrease from the control value, in per cent. Read a low Inhibition as a weak effect. As for `CN(C)C(=S)N/N=C1/C(=O)Nc2ccc(OC(F)(F)F)cc21`, the Inhibition in the assay on Plasmodium falciparum [1] worked out at 93%; in the assay with Plasmodium falciparum [2], 52%; in the assay with HepG2, 36%.

Consider `O=C(O)C(F)(F)F.Oc1ccc(CCCNc2nc(NCc3cccc4ccccc34)nc(NC3CCNCC3)n2)cc1`, for which the Inhibition in the assay with Plasmodium falciparum [1] was found to be 91%; with Plasmodium falciparum [2], 0%; in the assay with HepG2, 8%.

On to `Oc1ccc(CCNc2nc(NCc3ccccc3-c3ccc(C(F)(F)F)cc3)nc(N3CCNCC3)n2)cc1`, for which the Inhibition in the assay on Plasmodium falciparum [1] is recorded as 97%; in the assay with Plasmodium falciparum [2], 53%; in the assay on HepG2 it was 17%.

`CCOc1ncccc1CN1CCC(N2CCc3cc(NC(=O)c4cc(C)on4)ccc32)C1` (configuration not stated): the Inhibition was found to be 89% in the assay with Plasmodium falciparum [1], 96% in the assay on Plasmodium falciparum [2] and 0% in the assay on HepG2.

As for `CC(C)N(CCOc1ccc2c(c1)N(C(=O)Nc1ccc(Cl)c(Cl)c1)CC2)C(C)C.O=C(O)C(F)(F)F`, the Inhibition with Plasmodium falciparum [1] came to 100%; with Plasmodium falciparum [2], 39%; with HepG2, 15%.

In the case of `O=C(NCc1cccs1)[C@H](Cc1ccccc1)Nc1ccnc(NCCc2ccc(F)cc2)n1.O=C(O)C(F)(F)F`, the Inhibition in the assay on Plasmodium falciparum [1] is given as 85%; in the assay with Plasmodium falciparum [2] it was 52%; in the assay on HepG2 it was 1%.

With `Nc1nc(N)c2c(CCc3ccc(Cl)c(Cl)c3)cccc2n1`, the Inhibition is 100% with Plasmodium falciparum [1], 83% with Plasmodium falciparum [2] and 51% in the assay with HepG2.

For the molecule `CNCCNCc1ccc(-c2ccc(-c3nc4cc(F)ccc4[nH]3)s2)cc1.O=C(O)C(F)(F)F`, the Inhibition is listed as 99% with Plasmodium falciparum [1], 55% in the assay on Plasmodium falciparum [2] and 22% with HepG2.

With `Cl.O=S(=O)(Nc1cc2c(cc1OCCCN1CCCCC1)CCNCC2)c1ccc(-c2ccc(Cl)cc2)cc1`, the Inhibition in the assay with Plasmodium falciparum [1] was determined as 100%; with Plasmodium falciparum [2], 19%; in the assay with HepG2, 77%.

With `CCOc1ccc(CCC(=O)O)cc1OCC`, the Inhibition is given as 94% in the assay on Plasmodium falciparum [1], 0% with Plasmodium falciparum [2] and 60% with HepG2.

Regarding `CN1CCC(NCc2cccc(-c3cnc(NCc4ccccc4)nc3)c2)CC1.O=C(O)C(F)(F)F`, the Inhibition turned out to be 100% with Plasmodium falciparum [1], 67% with Plasmodium falciparum [2] and 12% in the assay on HepG2.

With `Cc1cc(N2CCCC2)nc(Nc2ccc(NC(=O)Nc3ccccc3)cc2)n1`, the Inhibition is 99% with Plasmodium falciparum [1], 100% in the assay on Plasmodium falciparum [2] and 35% with HepG2.

For the molecule `O=C(Nc1cccc(-c2cccc(-c3nc4ccccc4[nH]3)c2)c1)Nc1ccc(Cl)c(Cl)c1`, the Inhibition stood at 100% with Plasmodium falciparum [1], 98% in the assay with Plasmodium falciparum [2] and 78% with HepG2.

As for `Cc1cc(N(CCN2CCCCC2)CCN2CCCCC2)nc(Nc2ccc(Cl)cc2)n1.Cl`, the Inhibition in the assay with Plasmodium falciparum [1] stood at 100%; in the assay on Plasmodium falciparum [2] it was 79%; in the assay on HepG2, 19%.

In the case of `O=C(O)C(F)(F)F.O=S(=O)(NCCN1CCCC1)c1ccc(-c2cccc(CNC3Cc4ccccc4C3)c2)cc1`, the figures for the Inhibition with Plasmodium falciparum [1], with Plasmodium falciparum [2] and in the assay with HepG2 were 99%, 57% and 55%, respectively.

Regarding `CCc1c(CCNCCCCCCNC(C)Cc2ccc3c(c2CC)OCO3)ccc(OC)c1OC.Cl` (configuration not stated), the Inhibition with Plasmodium falciparum [1] was 100%; in the assay with Plasmodium falciparum [2], 64%; with HepG2, 100%.

On to `Cc1cc(-c2ccc(S(=O)(=O)Nc3cc4c(cc3OC(C)C)CCN(C)CC4)cc2)ccc1Cl.Cl`, for which the Inhibition with Plasmodium falciparum [1] was 90%; in the assay with Plasmodium falciparum [2], 19%; in the assay with HepG2, 33%.

With `CCOc1ccc(-c2nc(NC(=O)CS(=O)(=O)c3ccccc3)sc2C)cc1`, the Inhibition in the assay with Plasmodium falciparum [1] is on record as 100%; in the assay with Plasmodium falciparum [2], 59%; in the assay on HepG2 it was 6%.

Turning to `CC(C)N(Cc1cnc2nc(N)nc(N)c2n1)c1ccc(Cl)c(Cl)c1`, the Inhibition was 100% in the assay on Plasmodium falciparum [1], 98% with Plasmodium falciparum [2] and 63% with HepG2.

As for `COc1ccc(-c2csc(C(=O)NC3CCC(N4CCC(c5ccccc5C)CC4)CC3)c2)cc1` (configuration not stated), the results for the Inhibition in the assay with Plasmodium falciparum [1], with Plasmodium falciparum [2] and in the assay on HepG2 were 100%, 99% and 64%, respectively.

For `O=C(O)C(F)(F)F.O=[N+]([O-])c1cccc(CNC2CCN(Cc3ccc4ccccc4c3)CC2)c1`, the values for the Inhibition in the assay with Plasmodium falciparum [1], in the assay with Plasmodium falciparum [2] and in the assay with HepG2 were 100%, 22% and 12%, respectively.

Regarding `O=C(NC1CCN(c2ccnc(Nc3ccc(F)cc3)n2)C1)c1cc2ccccc2s1` (configuration not stated), the values for the Inhibition in the assay on Plasmodium falciparum [1], in the assay with Plasmodium falciparum [2] and with HepG2 were 99%, 80% and 6%, respectively.

In the case of `Clc1ccc(-c2cc(-c3csc(Nc4ccncc4)n3)on2)cc1`, the Inhibition in the assay on Plasmodium falciparum [1] is given as 100%; with Plasmodium falciparum [2] it was 99%; in the assay with HepG2, 1%.

Consider `Cc1ccc(NC(=O)c2ccc(NCCCN3CC(C)CC(C)C3)c([N+](=O)[O-])c2)cc1F` (configuration not stated), for which the Inhibition with Plasmodium falciparum [1] is 100%; with Plasmodium falciparum [2], 85%; with HepG2, 18%.

With `c1ccc2c(CNc3ccnc(NCc4cccc5ccccc45)n3)cccc2c1`, the values for the Inhibition in the assay on Plasmodium falciparum [1], in the assay on Plasmodium falciparum [2] and in the assay with HepG2 were 99%, 71% and 51%, respectively.

As for `CCCCCCC(C)c1cc(O)c2c(c1)OC(C)(C)C=C2c1ccncc1` (configuration not stated), the Inhibition was 98% in the assay on Plasmodium falciparum [1], 29% in the assay on Plasmodium falciparum [2] and 0% with HepG2.

For the molecule `CCN(CC)c1nc(-c2ccccc2)cc(-c2ccccc2)c1C#N`, the Inhibition in the assay on Plasmodium falciparum [1] is listed as 100%; with Plasmodium falciparum [2] it was 66%; in the assay with HepG2 it was 0%.

As for `CC(=O)Nc1ccc(C(=O)Nc2ccc(-c3csc(-c4nc5ccccc5[nH]4)c3)cc2)cn1`, the Inhibition is 93% in the assay on Plasmodium falciparum [1], 0% with Plasmodium falciparum [2] and 11% in the assay with HepG2.

Turning to `O=C(Nc1cccc(-c2cccc(-c3nc4cc(C(F)(F)F)ccc4[nH]3)c2)c1)c1ccncc1`, the Inhibition with Plasmodium falciparum [1] is on record as 100%; in the assay with Plasmodium falciparum [2], 61%; with HepG2, 52%.
